This passage reports inhibition and activity results from PubChem BioAssay.

Test system in one assay: not listed separately
In words: inhibitors of PAF-induced NFkB signaling in CF airway cells, dose response, cell-based, uHTS hits, panel, cytotoxicity readout (AID 624344). The following applies: CF bronchial epithelial cells, PAF-induced NFkB reporter inhibition, with PAF, run 1; at 79 µM (top of the series).
For the molecule `COc1cc2c(c(OC)c1OC)-c1ccc(O)cc1C(NC(C)=O)CC2` (stereo unspecified), the inhibition was -101%.

Turning to `COc1ccc(-n2nnnc2C(c2cccc(OC)c2OC)N2CCC(n3c(=O)[nH]c4ccccc43)CC2)cc1` (stereo unspecified), the inhibition came out at 99.3%.

As for `COc1ccc(-n2nnnc2C(CCc2ccccc2)N2CCC(n3c(=O)[nH]c4ccccc43)CC2)cc1` (stereo unspecified), the inhibition is 103%.

Regarding `N#CC1c2ccccc2-n2nncc2CN1Cc1cc(Cl)cc(Cl)c1` (stereo unspecified), the inhibition was determined as 91.8%.

Turning to `NC(=O)c1c(Br)n(C2OC(CO)C(O)C2O)c2ncnc(N)c12` (stereo unspecified), the inhibition worked out at 106%.

`COc1ccc(C(c2nnnn2-c2ccc(OC)cc2)N2CCC(n3c(=O)[nH]c4ccccc43)CC2)cc1` (stereo unspecified): the inhibition is 98.8%.

Test system in a further assay: not listed separately
The assay is described as above. Particulars: CF bronchial epithelial cells, PAF-induced NFkB reporter inhibition, with PAF, run 2; at 79 µM (top of the series); in the data active = activity above about 50%; inactive = the rest.
On to `C=C1C(=O)OC2CC3(C)OC3CCC(C)=CC(OC(C)=O)C12` (stereo unspecified), for which the inhibition was 99.9%.

With `O=c1[nH]c2ccccc2n1C1CCN(C(c2cc3ccccc3o2)c2nnnn2-c2ccc3c(c2)OCCO3)CC1` (stereo unspecified), the inhibition was 104%.

With `COc1ccc2c(c1)[nH]c1c(C)nccc12`, the inhibition was found to be 97.6%.

As for `NC(=Nc1ccccc1)NN=Cc1c[nH]c2ccccc12`, the inhibition worked out at 116%.

As for `C=CC[C@@H](CC/C=C/C=C/CC/C=C\[C@@H]1CSC([C@@H]2C[C@@H]2C)=N1)OC`, the inhibition came to 64.9%.

Take `O=c1[nH]c2ccccc2n1C1CCN(C(c2cccc3ccccc23)c2nnnn2Cc2ccccc2)CC1` (stereo unspecified): the inhibition amounted to 101%.

As for `C[C@H]1CCCC(=O)CCC/C=C/c2cc(O)cc(O)c2C(=O)O1`, the inhibition came to 114%.

For `C=C1C(C)C2C(Cc3ccccc3)NC(=O)C23OC(=O)/C=C/C(O)CCCC(C)C/C=C/C3C1O` (stereo unspecified), the inhibition is 103%.

On to `COc1ccc(-n2nnnc2C(CCSC)N2CCC(n3c(=O)[nH]c4ccccc43)CC2)cc1` (stereo unspecified), for which the inhibition was 108%.

With `COc1cc(C2c3cc4c(cc3CC3COC(=O)C32)OCO4)cc(OC)c1O` (stereo unspecified), the inhibition is -1.25%.

As for `C[C@H]1C[C@@H](C)C(=O)[C@@H]([C@H](O)CC2CC(=O)NC(=O)C2)C1`, the inhibition is 113%.

As for `COc1ccc(Oc2cc(NC(=O)c3nn(C)cc3[N+](=O)[O-])cc([N+](=O)[O-])c2)cc1`, the inhibition amounted to 101%.

In the case of `CC(=O)c1c(C)n(C2CCCCC2)c2ccc(O)cc12`, the inhibition worked out at 102%.

Consider `COc1ccc(C[C@H]2NC[C@H](O)[C@H]2OC(C)=O)cc1`, for which the inhibition came out at 106%.

`COc1ccc(-n2nnnc2C(c2cccs2)N2CCC(n3c(=O)[nH]c4ccccc43)CC2)cc1` (stereo unspecified): the inhibition was 102%.

As to `COc1cc(C2c3cc4c(c(O)c3CC3COC(=O)C32)OCO4)cc(OC)c1OC` (stereo unspecified), the inhibition was found to be 85%.

With `COc1cc2c(c(OC)c1OC)-c1ccc(O)cc1C(NC(C)=O)CC2` (stereo unspecified), the inhibition was determined as 0.843%.

`COc1ccc(-n2nnnc2C(c2cccc(OC)c2OC)N2CCC(n3c(=O)[nH]c4ccccc43)CC2)cc1` (stereo unspecified): the inhibition was 97.4%.

For `COc1ccc(-n2nnnc2C(CCc2ccccc2)N2CCC(n3c(=O)[nH]c4ccccc43)CC2)cc1` (stereo unspecified), the inhibition was determined as 101%.

With `N#CC1c2ccccc2-n2nncc2CN1Cc1cc(Cl)cc(Cl)c1` (stereo unspecified), the inhibition was 95.5%.

Turning to `NC(=O)c1c(Br)n(C2OC(CO)C(O)C2O)c2ncnc(N)c12` (stereo unspecified), the inhibition worked out at 116%.

Take `COc1ccc(C(c2nnnn2-c2ccc(OC)cc2)N2CCC(n3c(=O)[nH]c4ccccc43)CC2)cc1` (stereo unspecified): the inhibition is 103%.

The next assay deals with Tumor necrosis factor receptor superfamily member 10B (Homo sapiens) (UniProt O14763). Put plainly: caspase-8 TRAIL sensitization, hit retest, confirmation, cell-based, NB7+caspase-8, with/without TRAIL, luminescence panel (AID 651596). The following applies: NB7 neuroblastoma + caspase-8, TRAIL sensitization, luminescence viability, with TRAIL, mean of runs, at 10 µM, stronger effect = higher value.
Sequence of Tumor necrosis factor receptor superfamily member 10B (Homo sapiens) (O14763 whole entry, looked up): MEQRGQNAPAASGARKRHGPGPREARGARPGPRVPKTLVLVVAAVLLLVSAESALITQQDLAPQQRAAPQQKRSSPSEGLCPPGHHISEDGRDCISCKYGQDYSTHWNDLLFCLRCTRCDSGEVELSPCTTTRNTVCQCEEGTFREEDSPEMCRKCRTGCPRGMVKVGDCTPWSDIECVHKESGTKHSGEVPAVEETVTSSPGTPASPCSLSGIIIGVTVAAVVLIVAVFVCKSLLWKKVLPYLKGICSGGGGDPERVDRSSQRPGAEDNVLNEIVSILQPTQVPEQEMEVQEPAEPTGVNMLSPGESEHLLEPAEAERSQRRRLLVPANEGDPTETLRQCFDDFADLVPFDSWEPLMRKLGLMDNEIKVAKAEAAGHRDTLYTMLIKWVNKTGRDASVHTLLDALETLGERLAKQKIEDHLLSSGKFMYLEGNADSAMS
Consider `O=c1[nH]c2ccccc2n1C1CCN(C(c2cc3ccccc3o2)c2nnnn2-c2ccc3c(c2)OCCO3)CC1` (stereo unspecified), for which the activity amounted to 81.4%.

Take `CC(=O)OC1C(=O)OCC23CCC4(C)OC4C2OC2CC(OC(=O)C=CC=CC(=O)OCCC1C)C3(C)C21CO1` (stereo unspecified): the activity was 89.6%.

`CC1=CC2OC3CC4OC(=O)C=CC=CC(C(C)O)OCC(O)C5(C)OC5C(=O)OCC2(CC1O)C4(C)C31CO1` (stereo unspecified): the activity was 93%.

With `Cc1ccc(-c2cc(-c3ccccc3)cc(-c3ccccc3)[n+]2-c2ccccc2)cc1`, the activity was 96.6%.

With `CN(C)C(=O)Oc1ccc(-c2cn3cc(Cl)ccc3n2)cc1`, the activity is 80%.

For the molecule `COc1ccc(Oc2cc(NC(=O)c3nn(C)cc3[N+](=O)[O-])cc([N+](=O)[O-])c2)cc1`, the activity turned out to be 94.2%.

With `CCOC(=O)[C@]12Cc3cc(C)ccc3[C@H]1N(C(C)C)C(=O)c1ccccc12`, the activity stood at 44.4%.

Turning to `CCOC(=O)[C@]12Cc3ccccc3[C@H]1N(C1CCCCC1)C(=O)c1cc(OC)ccc12`, the activity worked out at 85.5%.

For `CC12CCC3C(CCC4(O)CC(O)CCC34C=O)C1(O)CCC2C1=CC(=O)OC1` (stereo unspecified), the activity is 82.5%.

On to `COC1C(O)C(C)OC(OC2CCC3(C=O)C(CCC4C3CCC3(C)C(C5=CC(=O)OC5)CCC43O)C2)C1O` (stereo unspecified), for which the activity was 85.2%.

As for `CNC(=O)Oc1cccc(-c2cn3cc(Cl)ccc3n2)c1`, the activity turned out to be 86.8%.

Take `COc1ccc(-n2nnnc2C(CCc2ccccc2)N2CCC(n3c(=O)[nH]c4ccccc43)CC2)cc1` (stereo unspecified): the activity stood at 91.1%.

In the case of `N#CC1c2ccccc2-n2nncc2CN1Cc1cc(Cl)cc(Cl)c1` (stereo unspecified), the activity amounted to 55.8%.

For the molecule `COC(=O)[C@@H]1[C@@H](C(=O)OC)C2(c3ccccc3-c3ccccc32)N(c2ccc(Cl)cc2)N1C#N`, the activity is 96.8%.

Test system in another assay: not listed separately
Described as above. The following applies: NB7 neuroblastoma + caspase-8, without TRAIL, luminescence viability, without TRAIL, mean of runs, at 10 µM.
For the molecule `O=c1[nH]c2ccccc2n1C1CCN(C(c2cc3ccccc3o2)c2nnnn2-c2ccc3c(c2)OCCO3)CC1` (stereo unspecified), the activity came to 83.5%.

In the case of `CC(=O)OC1C(=O)OCC23CCC4(C)OC4C2OC2CC(OC(=O)C=CC=CC(=O)OCCC1C)C3(C)C21CO1` (stereo unspecified), the activity is 92.9%.

As for `CC1=CC2OC3CC4OC(=O)C=CC=CC(C(C)O)OCC(O)C5(C)OC5C(=O)OCC2(CC1O)C4(C)C31CO1` (stereo unspecified), the activity worked out at 98.3%.

For the molecule `Cc1ccc(-c2cc(-c3ccccc3)cc(-c3ccccc3)[n+]2-c2ccccc2)cc1`, the activity amounted to 87.8%.

On to `CN(C)C(=O)Oc1ccc(-c2cn3cc(Cl)ccc3n2)cc1`, for which the activity was found to be 85.6%.

With `COc1ccc(Oc2cc(NC(=O)c3nn(C)cc3[N+](=O)[O-])cc([N+](=O)[O-])c2)cc1`, the activity stood at 97.4%.

In the case of `CCOC(=O)[C@]12Cc3cc(C)ccc3[C@H]1N(C(C)C)C(=O)c1ccccc12`, the activity was found to be 63.6%.

For the molecule `CCOC(=O)[C@]12Cc3ccccc3[C@H]1N(C1CCCCC1)C(=O)c1cc(OC)ccc12`, the activity is 88%.

On to `CC12CCC3C(CCC4(O)CC(O)CCC34C=O)C1(O)CCC2C1=CC(=O)OC1` (stereo unspecified), for which the activity was 85.2%.

As to `COC1C(O)C(C)OC(OC2CCC3(C=O)C(CCC4C3CCC3(C)C(C5=CC(=O)OC5)CCC43O)C2)C1O` (stereo unspecified), the activity came out at 91.8%.

Regarding `CNC(=O)Oc1cccc(-c2cn3cc(Cl)ccc3n2)c1`, the activity was determined as 83%.

For `COc1ccc(-n2nnnc2C(CCc2ccccc2)N2CCC(n3c(=O)[nH]c4ccccc43)CC2)cc1` (stereo unspecified), the activity amounted to 88.8%.

Consider `N#CC1c2ccccc2-n2nncc2CN1Cc1cc(Cl)cc(Cl)c1` (stereo unspecified), for which the activity is 86.4%.

With `COC(=O)[C@@H]1[C@@H](C(=O)OC)C2(c3ccccc3-c3ccccc32)N(c2ccc(Cl)cc2)N1C#N`, the activity came to 99.2%.

What is called inhibition is the change of the read-out against control, counted positive when it falls.
